The list is not random: actives were taken first. Their share in the collection is about 9.2%.
ELG1 genotox: genotoxicity induction in ELG1-luciferase HEK293T cells. HEK293T ELG1-luciferase reporter, luminescence, 16 h. Potency, µM (doses to about 46 µM), for the others: top-dose activity change, positive = activation, hits mostly activators. hit rate 1.3% among 330,000; note: % of control where 0% means no effect; nearly all actives have a fitted effect of over 60% in size
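Screening used a luciferase reporter fused to human ELG1 in HEK293T cells. Luminescence was read on a CCD plate imager after 16 hr exposure and 30 min ONE-Glo incubation.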
ELG1 DNA repair: inhibitors of ELG1-dependent DNA repair in HEK293T cells. HEK293T ELG1-luciferase reporter, luminescence, 16 h; DNA damage induced by 5-fluorouridine. Potency, µM (highest dose often 46.1 µM), for the others: top-dose activity change, negative = inhibition, most hits filed as inhibitors. hit rate 2.3% among 330,000. AID 504467; note: % is set by controls: 0 for no effect and ±100 for the full control effect; nearly all actives have a fitted effect of over 55% in size
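5-Fluorouridine DNA damage + compound/DMSO, 2,000 cells/well, 16 h, 37 °C/5% CO2. ONE-Glo, 30 min RT, luminescence. Readout = decrease in reporter signal.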
Rab9 promoter act: Rab9 promoter activation. Huh7 Rab9 promoter-luciferase reporter, luminescence, 24 h. Potency, µM (highest dose often 9.22 µM), for the others: at the top dose activation, negative = inhibition, hits mostly activators. hit rate 2.8% among 320,000; note: % of control where 0% means no effect; nearly all actives have a fitted effect of over 60% in size
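Cells were plated at 1500 per well in reduced-serum medium with 10% FBS and left 2 h. Compound in DMSO was then added for 24 h at 37 °C. Reporter signal was read by luminescence after 10 min with luciferase detection reagent.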
NPC1 prom act: NPC1 promoter activation. Huh7 NPC1 promoter luciferase reporter, 24 h. Potency, µM (titrated, usually from 9.22 µM), inactives show at the highest dose activation, most hits filed as activators. hit rate 2.4% among 320,000. AID 485313; note: % of control where 0% means no effect; nearly all actives have a fitted effect of over 60% in size
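In 1536-well qHTS, Huh7 cells harboring an NPC1 promoter–luciferase construct received compound for 24 h; activation was quantified by luminescence following luciferase reagent addition.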
FLuc modulator: counter-screen for miR-21 project: firefly luciferase inhibitors or activators; P08659; purified FLuc, Km substrates, luminescence inhibition; Potency, µM (highest dose often 57.5 µM), inactives show top-dose activity change, negative = inhibition, hits mostly inhibitors; hit rate 6.9% among 360,000;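 note: plate controls were vehicle for no effect and reference inhibitor for full effect; nearly all actives have a fitted effect of over 55% in size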
Target sequence (P08659 whole entry, looked up): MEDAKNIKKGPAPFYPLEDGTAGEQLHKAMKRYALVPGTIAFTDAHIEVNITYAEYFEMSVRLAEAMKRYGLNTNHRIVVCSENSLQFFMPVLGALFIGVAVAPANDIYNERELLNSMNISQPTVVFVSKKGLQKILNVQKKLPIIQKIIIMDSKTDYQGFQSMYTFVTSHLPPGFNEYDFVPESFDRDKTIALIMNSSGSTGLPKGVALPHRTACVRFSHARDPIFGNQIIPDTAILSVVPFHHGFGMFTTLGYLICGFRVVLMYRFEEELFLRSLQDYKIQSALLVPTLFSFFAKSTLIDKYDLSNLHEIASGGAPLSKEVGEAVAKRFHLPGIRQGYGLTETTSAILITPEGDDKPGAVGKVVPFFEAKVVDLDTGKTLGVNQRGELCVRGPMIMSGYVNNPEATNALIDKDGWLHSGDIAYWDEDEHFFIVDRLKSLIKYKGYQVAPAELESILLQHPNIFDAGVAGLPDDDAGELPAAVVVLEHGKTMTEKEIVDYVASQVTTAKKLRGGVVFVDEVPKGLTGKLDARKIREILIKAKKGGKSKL
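Purified P. pyralis luciferase, 10 nM final, with Km-level 10 uM D-luciferin and 10 uM ATP in 50 mM Tris acetate pH 7.5, 10 mM Mg acetate, 0.01% Tween-20, 0.05% BSA; 6-point qHTS titration about 60 µM downward; luminescence read.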
SMN2 splice enh: enhancers of SMN2 splice variant expression | Potency, µM (series often up to 46.1 µM), inactives show at the highest dose activity change, positive = activation, hits mostly activators | HEK293 SMN2-luciferase splicing reporter, luminescence, 30-36 h | hit rate 2.8% among 210,000; note: % of control where 0% means no effect; nearly all actives have a fitted effect of over 55% in size
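HEK293 cells carry an SMN2 […]–luciferase reporter in which exon 7 inclusion puts luciferase in frame. Cells were plated 10-12 h before compound addition, then incubated 30-36 h at 37C. ONE-Glo luminescence was read; sodium butyrate at 4.5 mM final served as control.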
Starred values were filed as active, the others as inactive; ? = inconclusive; . = no result given; [ ] = another dose, or the depositor's remark. Calls come from the whole dose curve; as a rule, active = well fitted curve in the direction sought with a large enough effect; inconclusive = small, poorly fitted or top-dose-only effect, or another doubt; inactive = no such curve, though single readings can be large; an effect the other way counts as inactive or inconclusive. Potency is the fitted concentration of half-maximal effect.

SMILES	ELG1 genotox	ELG1 DNA repair	Rab9 promoter act	NPC1 prom act	FLuc modulator	SMN2 splice enh
Cc1ccc(NC(=O)CCC(=O)N2Cc3ccccc3Oc3ncccc32)c(C)c1	.	.	.	.	-10.8%	.
O=C(Nc1cccnc1)Nc1ccccn1	3.9%	6.3%	3.1%	3.5%	-14.9%	-3.6%
O=C(c1ccc2c(c1)OCCCO2)c1cccs1	?	?	2.24µM*	1.12µM*	6.75µM*	12.6µM*
CCn1c(NC(C)=O)c(-c2ccccc2Cl)c(=O)c2ccccc21	1.0%	13.7%	3.5%	-0.7%	2.5%	.
CC(C)OC(=O)NCCOC(=O)Nc1cccc(Cl)c1	-2.6%	-7.8%	6.7%	-6.2%	-5.2%	-33.7%
COc1ccc(CC(=O)Nc2cc3oc4ccccc4c3cc2OC)cc1	15.4%	?	?	?	15.1µM*	14.1µM*
COc1ccccc1NC(=O)Cn1nnc2sc3c(c2c1=O)CC(C)(C)OC3	-1.3%	20.6µM*	-1.1%	-1.9%	0.1%	.
CC(=O)C1=C(C)NC(SCC(N)=O)=C(C#N)C1CC(C)C (stereo not given)	1.5%	-10.9%	10.5%	-4.4%	?	-2.8%
O=C(O)c1ccccc1NS(=O)(=O)c1ccc2ccccc2c1	11.7%	?	7.8%	1.2%	15.1µM*	.
O=C(N/N=C/c1c[nH]c2ccccc12)c1ccc(Cl)cc1	12.7%	?	?	?	7.57µM*	.
CN1CCN(c2ncc3nc(-c4cc(F)cc(F)c4)c(=O)n(-c4ccccc4)c3n2)CC1	.	.	.	.	.	-28.4%
Cc1noc(NS(=O)(=O)c2ccc(NC(=O)c3ccc(Br)o3)cc2)c1C	2.3%	11.5%	0.3%	3.7%	-13.5%	-2.9%
COCCOC(=O)c1c(C)nc(SCC(=O)Nc2ccc(OC)cc2)c(C#N)c1-c1ccco1	-1.2%	23.1µM*	-3.2%	-0.8%	-1.8%	-8.8%
COc1ccccc1NC(=O)CCS(=O)(=O)c1cc2c3c(c1)CCN3C(=O)CC2	.	.	.	.	5.7%	.
CN(CC(=O)Nc1cccc(F)c1)C(=O)c1ccc(NC2CC2)c([N+](=O)[O-])c1	-5.4%	-2.7%	1.0%	1.1%	4.0%	.
COc1ccc(C2C(C(N)=O)=C(C)Nc3nc(-c4ccccc4)nn32)cc1OC (stereo not given)	?	?	8.0%	0.9%	0.2%	9.8%
COc1ccc(C(=O)n2nc(-c3cccnc3)nc2NCc2ccccc2)cc1OC	.	.	.	.	?	5.1%
O=C(Nc1nc2ccccc2s1)c1ccc([N+](=O)[O-])o1	6.6%	?	?	?	6.75µM*	.
O=C(CSc1nnc(NC2CCCCC2)s1)Nc1ccc2c(c1)C(=O)c1ccccc1C2=O	6.3%	?	2.82µM*	3.55µM*	?	11.2µM*
CCCCS(=O)(=O)N1CCc2nc(COc3ccccc3)c3c(c2C1)CO[C@@H](C)C3	.	.	.	.	.	6.8%[9.22 µM]
C/C(CC(=O)NCC(C)C)=N\NC(=O)COc1cc(C)c(Br)cc1Br	-1.3%	2.7%	-0.4%	-2.5%	4.3%	11.0%
CC#N	.	.	.	.	.	3.8%
Cc1onc(-c2ccccc2Cl)c1C(=O)NCc1nc(-c2ccc(C(F)(F)F)cc2)no1	-2.5%	14.6µM*	-3.7%	3.7%	-4.1%	.
COc1cccc(-c2nc(N3CCCC3)c3ccccc3n2)c1O	-5.2%	?	-2.8%	0.6%	15.1µM*	.
COc1ccc(C)cc1NC(=O)c1sc2ncnc(N3CCN(c4ccccn4)CC3)c2c1C	-24.6%	6.51µM*	-7.7%	-4.1%	-4.9%	.
SMILES	ELG1 genotox	ELG1 DNA repair	Rab9 promoter act	NPC1 prom act	FLuc modulator	SMN2 splice enh
O=C(O)c1cccc(N2C(=O)c3cc([N+](=O)[O-])cc4cc([N+](=O)[O-])cc(c34)C2=O)c1	-4.8%	?	-3.4%	-1.6%	-2.7%	.
CC(C)Oc1ccc(CNC(=O)C(C)n2ccc3cc(S(=O)(=O)N4CCCCCC4)ccc32)cc1 (stereo not given)	.	.	.	.	-11.5%	.
Cc1cc(NC(=O)c2cccnc2)cc(-c2nc3cc(Cl)ccc3o2)c1O	.	.	.	.	-12.2%	.
O=C(N/N=C/c1ccc[nH]1)c1cccc([N+](=O)[O-])c1	2.3%	2.5%	-2.6%	-8.4%	1.0%	-2.4%
O=C(NC1=NCCS1)c1ccccc1	15.7%	?	23.5%	20.9%	-17.6%	.
CC1(C)CC(=O)C2=C(C1)c1c(ccc3ncccc13)NC2c1cccs1 (stereo not given)	?	18.9%	-23.6%	-19.2%	-0.7%	26.3%
O=C(Nc1ccc2c(c1)OCCO2)c1cccs1	16.4µM*	?	1.58µM*	2.82µM*	5.36µM*	6.31µM*
Cc1ccccc1OCC(=O)Nc1ccccc1C(=O)NC1CC1	-12.8%	5.17µM*	-2.9%	11.1%	3.9%	.
Cc1ccccc1NS(=O)(=O)c1ccc2[nH]cc(C(=O)NC3CCCCC3)c(=O)c2c1	.	.	-3.7%	-2.2%	?	.
Cc1ccc(OCC(=O)Nc2ccc(N3CCOCC3)cc2)c([N+](=O)[O-])n1	-2.2%	-25.2%	-4.2%	-10.2%	0.5%	-18.1%
Cc1nc2ccccc2c(=O)n1NC(=O)c1ccc([N+](=O)[O-])cc1	1.3%	9.3%	-1.4%	0.0%	-11.6%	-0.5%
CC(=O)Nc1ccc(NC(=O)C(=O)c2cn(CC(=O)N3CCCC3)c3ccccc23)cc1	-5.9%	7.4%	-0.1%	7.4%	-12.6%	.
O/N=C/c1cn(-c2ccccc2)nc1-c1ccc2c(c1)OCCO2	8.6%	?	10.4%	13.2%	?	12.5%
O=C(NC(=S)Nc1ccc(Br)cc1)C1CCC1	?	?	17.0%	22.8%	19µM*	.
CCc1nc2sc3c(c2c(=S)[nH]1)CC(C)(C)OC3	-0.5%	11.2%	8.8%	15.1%	-10.3%	.
O=C(NC(=S)NC(c1ccccc1)c1ccncc1)c1ccccc1 (stereo not given)	-10.8%	18.4µM*	-2.7%	-3.3%	-1.0%	0.6%
COc1c(Cl)ccc(Cl)c1C(=O)O	.	.	.	.	.	0.6%
CC(=O)Nc1sc(-c2ccccc2)nc1-c1ccccc1	14.9%	?	-2.3%	0.4%	-24.9%	-27.8%
CCC(C)c1ccc(NC(=O)N2CCOCC2)cc1 (stereo not given)	?	?	2.51µM*	2.51µM*	15.1µM*	.
COc1cc(C(=O)Oc2ccccc2/C=N/NC(=O)c2ccc(C)cc2)cc(OC)c1OC	17.2%	?	?	?	6.01µM*	-64.7%
COc1ccc(NC(=O)COC(=O)c2ccc3c(c2)OCCO3)cc1OC	6.2%	0.0%	1.3%	-0.7%	4.0%	.
CCc1ccccc1NC(=O)Nc1ccc2c(c1)OCO2	?	?	26.5%	23.6%	1.4%	-0.4%
O=C(CCS(=O)(=O)c1ccccc1)Nc1nc2cc3c(cc2s1)OCO3	9.6%	?	18.6%	21.7%	13.5µM*	.
CC(C)c1ccc(OC(=O)c2ccc3c(=O)n4c(nc3c2)CCC4)cc1	?	17.6%	2.7%	0.0%	12µM*	.

Source: PubChem BioAssay (National Center for Advancing Translational Sciences (NCATS))
